In the supplement of paper PMC6555819:

Key:
Assay in all cases: PBM binding z-score (relative to random genomic background probes); higher = stronger binding; sequences stand for … in GC…GCGATTGACAGCGTAGAATGAAGG
[1] = test system: RARb homodimer (NR concentration 270 nM)
In short: (§1)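 Scanned fluorescence from custom Agilent 4×180K protein-binding microarrays was regression-normalized. Binding z-scores use random background probes as reference. Ligand-free nuclear receptor dimers were incubated on the arrays for 1 h and detected with antibodies against each partner (one per run).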

[2] = test system: RARg:RXRa (NR concentration 270 nM, RXRa partner concentration 90 nM)
In short: as §1

[3] = test system: RARg homodimer (NR concentration 270 nM)
In short: as §1

[4] = test system: RXRa DBDmut IVT, anti-RXR (DBD mutation: RXRa K156A/R161A, NR concentration 90 nM)
In short: as §1

[5] = test system: RXRa homodimer (NR concentration 180 nM)
In short: as §1

[6] = test system: THRa:RXRa (NR concentration 90 nM, RXRa partner concentration 90 nM)
In short: as §1

[7] = test system: THRa homodimer (NR concentration 90 nM)
In short: as §1

[8] = test system: VDR:RXRa (NR concentration 270 nM, RXRa partner concentration 90 nM)
In short: as §1

[9] = test system: VDR homodimer (NR concentration 270 nM)
In short: as §1

Sequence | PBM binding z-score [1] | PBM binding z-score [2] | PBM binding z-score [3] | PBM binding z-score [4] | PBM binding z-score [5] | PBM binding z-score [6] | PBM binding z-score [7] | PBM binding z-score [8] | PBM binding z-score [9]
CGAACTAGGTAATTGACAGGACAGTGAATAGTAA | 0.027 | 0.00313 | 0.198 | 0.0767 | -0.137 | 0.166 | -0.0579 | -0.257 | -0.054
GATACAGGGTCTGCTAGAGGCCAGAGTATGGAAA | 0.393 | 0.857 | 0.279 | -0.877 | -0.0451 | -0.093 | -0.687 | -0.492 | -0.39
CCGTCTGGGGCATAAGGTTACCATAAGCCAGCCC | 1.92 | 1.86 | 1.18 | -0.715 | 1.23 | 2.17 | 1.31 | 0.256 | 0.173
GATACACGGTCAGCTAGAGGCCAGAGTATGGAAA | 1.9 | 2.39 | 2.33 | -0.51 | 0.403 | 0.349 | -0.599 | -0.349 | -0.244
ATATGTAGGTTAGCTGGGGTAATTCAGACTAGGC | 0.856 | 0.69 | 0.761 | 0.642 | 0.773 | 3.87 | 0.672 | 0.945 | 0.606
TCTTGTAGAACAAGCAGGTTAAGAAAGCCTGAGT | 0.0404 | -0.0958 | -0.255 | 0.567 | 0.349 | 0.0268 | -0.349 | 0.279 | -0.0601
ACAGACAGGTGATGAACGTAACTCAGGCTATCAT | 0.0133 | 0.303 | 0.489 | 0.0589 | 0.363 | 0.000937 | -0.114 | -0.0512 | -0.513
CGAACTAGGTCAAGGACAGAGAATCTCCGCACGC | 2.93 | 3.95 | 4.67 | 1.52 | 2.61 | 2.74 | 1.79 | 1.02 | 0.0808
AGAACGAGGGCAATGAGTTGATACCACGGGTGGC | 0.985 | 1.02 | 1.7 | 2.06 | 0.987 | 0.993 | -0.484 | 5.25 | 3.27
TCTACTAGTTGAAGGGCAACCGACGAGTCCGTTT | 0.815 | 0.16 | 0.311 | 1.11 | 0.353 | -0.216 | -0.254 | 0.635 | 0.707
CCTCTGAGGACAGAAGGTCAGAGCTGTCCGCTTT | 3.74 | 3.76 | 3.58 | 1.08 | 2 | 3.4 | 1.58 | 1.2 | 0.647
ACTATCAGTTGAGACGAGGGCAACCGATAGGTTG | 1.12 | 0.732 | 0.78 | 0.39 | 0.625 | 2.59 | 0.179 | 0.625 | 0.822
TCTGGGAGGACACGAAGGTCAGAGCTTTCCAGAG | 3.49 | 3.51 | 4.11 | 0.416 | 2.01 | 2.9 | 1.18 | 2.18 | 1.35
GCTTTTAGTTGAAAGGGCAACCGAATGATTCTCG | 1.78 | 1.2 | 1.29 | 0.971 | 1.06 | 0.54 | -0.708 | 0.313 | -0.32
TCTTGTAGATCAAGAAGGTTAAGAAAGCCTGAGT | 0.784 | 0.407 | 0.315 | 0.387 | 0.863 | 0.451 | -0.553 | 1.16 | 0.21
CTCGAAAGGCCGTGCTCAGGTGAGTATACCAAAC | 0.384 | 0.136 | 0.46 | 0.0515 | -0.297 | 1.61 | 0.381 | -0.528 | -0.249
